About 720 (1.1%) of roughly 66,000 compounds were called active. Rule as the data show it: active = normalised signal below about 0.5; inactive = the rest, inconclusive results apart. The full list was thinned out, with actives kept by preference.
Target: Chromobox protein homolog 7 (Homo sapiens) (UniProt O95931)
Test: CBX7 chromodomain binding inhibitors, primary screen, biochemical, AlphaScreen (AID 1224903)
Conditions: AlphaScreen His6-CBX7 / biotin-H3K27me3 peptide binding, stronger effect = lower value; z-score: measured here: z-score of CBX7 signal

Sequence of Chromobox protein homolog 7 (Homo sapiens) (O95931 whole entry, looked up): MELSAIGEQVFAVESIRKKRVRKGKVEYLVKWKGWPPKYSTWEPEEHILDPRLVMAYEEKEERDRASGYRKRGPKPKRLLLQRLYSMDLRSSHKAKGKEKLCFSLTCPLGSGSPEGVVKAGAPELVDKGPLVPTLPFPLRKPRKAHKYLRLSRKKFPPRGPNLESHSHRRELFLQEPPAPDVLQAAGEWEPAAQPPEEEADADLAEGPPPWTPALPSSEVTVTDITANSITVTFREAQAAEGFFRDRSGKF

SMILES | normalised signal (fraction of DMSO) | z-score
Cc1ccc(-c2nc(C#N)c(NCCCn3ccnc3)o2)cc1 | 0.442 (active) | -0.658
CC1CCCCN1S(=O)(=O)c1ccc(C(=O)Nc2nnc(-c3cccs3)o2)cc1 (stereo not given) | 0.92 (inactive) | -1.8
c1ccc(SCCc2ccc3cc(-c4ccccc4)cn3c2)cc1 | 0.986 (inactive) | -0.335
O=C(Nc1ccc2c(c1)OCO2)c1cnc2ccccn2c1=O | 0.987 (inactive) | -0.351
CC(=O)Nc1ccccc1-c1nc2ccccc2n(C)c1=O | 1.23 (inactive) | 3.65
CCCCN(CC)CCCNC(=O)C1CCN(C(=O)c2cc3sccc3n2C)CC1 | 0.959 (inactive) | -0.744
O=C(COc1ccc(Cl)cc1)NCc1nnc(SCC(=O)NCC2CCCO2)o1 (stereo not given) | 1.04 (inactive) | 1.76
COc1ccc(Cl)cc1NC(=O)C1c2cc(OC)c(OC)cc2C(=O)N(C)C1c1ccccc1F (stereo not given) | 1.06 (inactive) | 1.16
O=C(NCCCc1nc2ccccc2n1Cc1ccccc1F)c1ccc(F)cc1 | 0.957 (inactive) | -1.01
COc1ccccc1NC(=O)c1c(NCc2ccncc2)sc2c1CCCC2 | 0.583 (inactive) | -5.84
COc1ccccc1NC(=O)c1c(NCc2cccs2)sc2c1CCCC2 | 0.467 (active) | -7.46
COc1ccccc1N1CCN(C(c2cccs2)C(C)NC(=O)c2ccc3c(c2)OCO3)CC1 (stereo not given) | 0.905 (inactive) | -2.32
COc1ccc(CNc2ccc3c(c2)ncn3C(C)(C)C)c(OC)c1 | 0.589 (inactive) | -11.8
COc1ccc(-c2nnc(NC(=O)c3ccc(S(=O)(=O)N4CCC(C)CC4)cc3)o2)cc1 | 0.796 (inactive) | -4.6
Cc1ccc2c(c1)C(c1ccc(F)cc1)N(C(=O)c1ccc(S(=O)(=O)N3CCCC3)cc1)CC(=O)N2 (stereo not given) | 0.859 (inactive) | -1.94
O=C(Nc1ccc(C(F)(F)F)cc1)c1n[nH]c(=O)c2ccccc12 | 1.17 (inactive) | 1.04
CCc1ccc(NC(=O)Cn2c(SCc3cccc(F)c3)nc3ccncc32)cc1 | 1.06 (inactive) | 0.594
COc1cc(OC)cc(C(=O)Nc2ccc(-c3nc4ccccc4o3)c(O)c2)c1 | 0.956 (inactive) | -0.356
Cc1cc(N2CCCCC2)nc2ccc(NC(=O)c3cnccn3)cc12 | 0.882 (inactive) | -2.15
CCOc1ccc(CNC(=O)C(C)N2C(=O)COc3ccc(C)cc32)cc1 (stereo not given) | 0.421 (active) | -10.5

SMILES | normalised signal (fraction of DMSO) | z-score
O=C(Nc1ccccc1C(F)(F)F)N1CCN(c2ccc3nnc(-c4ccccc4)n3n2)CC1 | 0.759 (inactive) | -3.38
Cc1cc(Br)ccc1NC(=O)CNC(=O)Cn1c(C)cc2ccccc2c1=O | 1.18 (inactive) | 1.84
COc1ccc(-c2cc(C(=O)NCCCn3ccnc3)no2)cc1 | 0.983 (inactive) | -0.364
Cc1ccc(Nc2nc(-c3ccccc3)c3cc(Cl)ccc3n2)cc1 | 1.7 (inactive) | 11.8
CC(C)N(CCCNC(=O)C1CCC(=O)N1Cc1ccc(F)cc1)Cc1ccccc1 (stereo not given) | 0.995 (inactive) | -0.146
Cc1cc(=O)n2nc(N3CCCC(C(=O)N4CCCCC4)C3)sc2n1 (stereo not given) | 1.09 (inactive) | 0.832
CN(CC(=O)NCCc1ccccc1)S(=O)(=O)c1cnc[nH]1 | 1.26 (inactive) | 2.17
CC(C)n1cnc2cc(NCc3ccccc3Cl)ccc21 | 0.463 (active) | -15.4
CCc1ccc(C(=O)CC2(O)C(=O)N(CCc3ccccc3)c3ccc(Br)cc32)cc1 (stereo not given) | 0.626 (inactive) | -10.8
Cc1cc(N2CCCCC2)nc2ccc(NC(=O)CCC(=O)N3CCN(c4ccc(F)cc4)CC3)cc12 | 1.05 (inactive) | 0.868
Fc1ccc(-c2cc(C(F)(F)F)nc(NCc3ccc(Cl)cc3)n2)cc1 | 1.25 (inactive) | 2.79
COc1ccc(S(=O)(=O)NCCc2c(C)[nH]c3ccc(C)cc23)cc1C | 0.907 (inactive) | -1.43
CCCN1CCN(CCCNC(=O)CN2C(=O)COc3ccccc32)CC1 | 1.01 (inactive) | 0.274
Cc1ccc(C(=O)N2CC(=O)Nc3ccc(F)cc3C2c2ccc(F)cc2)cc1 (stereo not given) | 1.01 (inactive) | 0.159
Cc1ccc(Nc2cc(C(=O)O)c3ccccc3n2)cc1 | 1.11 (inactive) | 1.21
O=C(NCc1ccccc1)C1CCN(c2nc3ccccc3o2)CC1 | 1.02 (inactive) | 0.778
Cc1sc2ncn(CC(=O)NCC(=O)NCCCN3CCOCC3)c(=O)c2c1C | 1.08 (inactive) | 0.741
Cc1sc2ncnc(NCC3(c4ccccc4)CCCC3)c2c1C | 1.08 (inactive) | 1.89
COc1ccc(OC)c(-c2nnc(SCC(=O)Nc3cc(C)on3)o2)c1 | 0.264 (active) | -15.1
Cc1ccc(C)c(CN2C(=O)CSc3ccc(C(=O)NCCCN4CCCCCC4)cc32)c1 | 0.98 (inactive) | -0.433

— PubChem BioAssay AID1224903 (Bradner/Qi Labs at DFCI, 2016)
